In PubChem BioAssay (NCI) one finds growth inhibition data, which are given here for ten compounds.

Compounds without any hit were thinned out: in the full panel of roughly 79,000, 15% have a hit. Values without a mark were called inactive. Activity calls are given as the source filed them. Rule as the data show it: active = growth inhibition above about 70%; inactive = the rest. Where a SMILES comes first, the peptide text is derived from it. The star is where a group is joined. OSu = O=C1CCC(=O)N1O*; OBn = c1ccc(CO*)cc1; Bn = c1ccc(C*)cc1

Test [1] is described as follows: NCI Yeast Anticancer Drug Screen. Data for the rad50 strain (AID 155).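 Also: 0% = growth of vehicle-only cultures of the same strain.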 The note with it: S. cerevisiae rad50 strain growth inhibition, active compounds read high. The procedure, abridged:
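Inhibition values express reduced yeast growth in compound-treated cultures relative to vehicle-treated controls.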

The nature of test [2]: NCI Yeast Anticancer Drug Screen. Data for the mec2-1 strain (AID 157). The settings on record: S. cerevisiae mec2-1 strain, active compounds read high. An outline of the steps:
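Using mec2-1 yeast: add compound, measure growth, express inhibition versus vehicle-treated cultures.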

A short description of test [3]: NCI Yeast Anticancer Drug Screen. Data for the sgs1 mgt1 strain (AID 161).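 Also: 0% = growth of cultures given vehicle only.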 The settings on record: S. cerevisiae sgs1 mgt1 strain, active compounds read high. The procedure, abridged: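 This yeast growth screen uses a strain with defined DNA-repair lesions; compound-treated growth is compared with vehicle-treated growth.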
A short description of test [4]: NCI Yeast Anticancer Drug Screen. Data for the cln2 rad14 strain (AID 165).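 Also: 0% = growth equal to vehicle treated cultures.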 The note with it: S. cerevisiae cln2 rad14 strain, active compounds read high. An outline of the steps:
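Yeast strain cln2 rad14, bearing defects in cell cycle control and DNA repair, serves as the test system; values reflect growth inhibition compared with vehicle.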

The nature of test [5]: NCI Yeast Anticancer Drug Screen. Data for the bub3 strain (AID 167). The note with it: S. cerevisiae bub3 mutant strain, active compounds read high. An outline of the steps:
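Steps: expose the mutant yeast strain to compound; grow alongside vehicle-treated cultures; measure growth; express inhibition against the vehicle cultures.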

Test [6] can be described thus: NCI Yeast Anticancer Drug Screen. Data for the mlh1 rad18 strain (AID 175). The note with it: S. cerevisiae mlh1 rad18 strain growth inhibition, active compounds read high. The procedure, abridged: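 Steps: expose repair-defective yeast to compound; measure growth; express inhibition against vehicle-treated controls.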
Where [7] appears, read: at 5.0 µM (retest, dose inferred, filed as 0.5).
Setting [8] is: at 50.0 µM (retest, dose inferred, filed as 5.0).

As to `CCN(CC)c1c(C(=O)/C=C/c2ccc(F)cc2)c(-c2ccccc2)nn(C)c1=O`, the growth inhibition was 29% in test [1] (setting [7]); 29% in test [1] (setting [8]); 87.9% (active) in test [1] (at 50.0 µM); 2% in test [2] (setting [7]); 2% in test [2] (setting [8]); 90.6% (active) in test [2] (at 50.0 µM). Besides, the growth inhibition was 12% in test [3] (setting [7]); 12% in test [3] (setting [8]); 70.5% (active) in test [3] (at 50.0 µM); 16% in test [4] (setting [7]); 16% in test [4] (setting [8]); 90.3% (active) in test [4] (at 50.0 µM). Also, the growth inhibition was -3% in test [5] (setting [7]); -3% in test [5] (setting [8]); 90.3% (active) in test [5] (at 50.0 µM); 1% in test [6] (setting [7]); 1% in test [6] (setting [8]); 86.2% (active) in test [6] (at 50.0 µM).

As to `Oc1ccc(C23CC4CC(CC(C4)C2)C3)cc1`, the growth inhibition is -148% in test [1] (setting [7]); -135% in test [1] (setting [8]); 38.1% in test [1] (at 50.0 µM); -50% in test [2] (setting [7]); -38% in test [2] (setting [8]); -1.75% in test [2] (at 50.0 µM). Besides, the growth inhibition in test [3] (setting [7]) is -56%; in test [3] (setting [8]), -46%; in test [3] (at 50.0 µM) it was 2.8%; in test [4] (setting [7]), -56%; in test [4] (setting [8]) it was -25%; in test [4] (at 50.0 µM) it was 32.8%. In addition, the growth inhibition in test [5] (setting [7]) is -69%; in test [5] (setting [8]), -66%; in test [5] (at 50.0 µM), -26.4%; in test [6] (setting [7]), -114%; in test [6] (setting [8]), -91%; in test [6] (at 50.0 µM) it was 2.1%.

As for `BrC(Br)([P+](c1ccccc1)(c1ccccc1)c1ccccc1)[P+](c1ccccc1)(c1ccccc1)c1ccccc1`, the growth inhibition was 18% in test [1] (setting [7]); 73% (active) in test [1] (setting [8]); 19.1% in test [1] (at 50.0 µM); 9% in test [2] (setting [7]); 41% in test [2] (setting [8]); 23.6% in test [2] (at 50.0 µM). Besides, the growth inhibition in test [3] (setting [7]) was 4%; in test [3] (setting [8]) it was 61%; in test [3] (at 50.0 µM), 27.5%; in test [4] (setting [7]), 4%; in test [4] (setting [8]), 24%; in test [4] (at 50.0 µM), 35.4%. Also, the growth inhibition in test [5] (setting [7]) is 4%; in test [5] (setting [8]), 42%; in test [5] (at 50.0 µM) it was 12.7%; in test [6] (setting [7]) it was 15%; in test [6] (setting [8]), 74% (active); in test [6] (at 50.0 µM), 78.2% (active).

With `S=c1sc2ccccc2n1CNc1ccccc1`, the growth inhibition is -2% in test [1] (setting [7]); 14% in test [1] (setting [8]); 64.9% in test [1] (at 50.0 µM); 0% in test [2] (setting [7]); 7% in test [2] (setting [8]); 68.1% in test [2] (at 50.0 µM). The growth inhibition is 2% in test [3] (setting [7]); 53% in test [3] (setting [8]); 72.2% (active) in test [3] (at 50.0 µM); -5% in test [4] (setting [7]); -10% in test [4] (setting [8]); -40.6% in test [4] (at 50.0 µM). Also, the growth inhibition in test [5] (setting [7]) was -1%; in test [5] (setting [8]), 18%; in test [5] (at 50.0 µM), 74.3% (active); in test [6] (setting [7]) it was 5%; in test [6] (setting [8]), -11%; in test [6] (at 50.0 µM), 69.3%.

For `CC(C)CC(NC(=O)C(N)CCC(=O)OCc1ccccc1)C(=O)NC(COCc1ccccc1)C(=O)NC(Cc1ccccc1)C(=O)ON1C(=O)CCC1=O` (stereo not given) (H-E(OBn)LS(Bn)F-OSu; configuration not given here), the growth inhibition was 54% in test [1] (setting [7]); 66% in test [1] (setting [8]); 81.7% (active) in test [1] (at 50.0 µM); 48% in test [2] (setting [7]); 74% (active) in test [2] (setting [8]); 84.6% (active) in test [2] (at 50.0 µM). Besides, the growth inhibition was 48% in test [3] (setting [7]); 81% (active) in test [3] (setting [8]); 83.1% (active) in test [3] (at 50.0 µM); 41% in test [4] (setting [7]); 71% (active) in test [4] (setting [8]); 86.7% (active) in test [4] (at 50.0 µM). In addition, the growth inhibition was 42% in test [5] (setting [7]); 81% (active) in test [5] (setting [8]); 80.8% (active) in test [5] (at 50.0 µM); 60% in test [6] (setting [7]); 79% (active) in test [6] (setting [8]); 79% (active) in test [6] (at 50.0 µM).

Take `Cc1cc(S(=O)(=O)c2ccc(Cl)cc2)nc(S(=O)(=O)c2ccc(Cl)cc2)c1C#N`: the growth inhibition in test [1] (setting [7]) is 45%; in test [1] (setting [8]), 78% (active); in test [1] (at 50.0 µM), 82.1% (active); in test [2] (setting [7]), 43%; in test [2] (setting [8]), 91% (active); in test [2] (at 50.0 µM), 87.2% (active). Further, the growth inhibition in test [3] (setting [7]) is 99% (active); in test [3] (setting [8]), 90% (active); in test [3] (at 50.0 µM), 85.2% (active); in test [4] (setting [7]), 99% (active); in test [4] (setting [8]), 91% (active); in test [4] (at 50.0 µM), 84.7% (active). Besides, the growth inhibition in test [5] (setting [7]) was 99% (active); in test [5] (setting [8]) it was 83% (active); in test [5] (at 50.0 µM) it was 80.4% (active); in test [6] (setting [7]) it was 42%; in test [6] (setting [8]), 89% (active); in test [6] (at 50.0 µM) it was 80.2% (active).

`O=[N+]([O-])c1ccc2nc(-c3ccc(Cl)cc3)[nH]c2c1`: the growth inhibition was 0% in test [1] (setting [7]); 91% (active) in test [1] (setting [8]); 71.5% (active) in test [1] (at 50.0 µM); -1% in test [2] (setting [7]); 89% (active) in test [2] (setting [8]); 72.8% (active) in test [2] (at 50.0 µM). For the same compound, the growth inhibition in test [3] (setting [7]) is -2%; in test [3] (setting [8]), 89% (active); in test [3] (at 50.0 µM) it was 75.4% (active); in test [4] (setting [7]) it was -6%; in test [4] (setting [8]), 83% (active); in test [4] (at 50.0 µM) it was 72.6% (active). In addition, the growth inhibition in test [5] (setting [7]) is 1%; in test [5] (setting [8]), 95% (active); in test [5] (at 50.0 µM) it was 81.9% (active); in test [6] (setting [7]) it was -15%; in test [6] (setting [8]) it was 94% (active); in test [6] (at 50.0 µM), 78.8% (active).

With `Nc1ncnc2c1ncn2CC(O)CN(CCO)CCO` (stereo not given) (tested in a mixture with another compound), the growth inhibition is -24% in test [1] (setting [7]); -1% in test [1] (setting [8]); -5% in test [1] (at 50.0 µM); -10% in test [2] (setting [7]); -7% in test [2] (setting [8]); -3.15% in test [2] (at 50.0 µM). Further, the growth inhibition was -11% in test [3] (setting [7]); -3% in test [3] (setting [8]); -12.1% in test [3] (at 50.0 µM); -12% in test [4] (setting [7]); 4% in test [4] (setting [8]); 18.8% in test [4] (at 50.0 µM). Besides, the growth inhibition is 7% in test [5] (setting [7]); 15% in test [5] (setting [8]); 2% in test [5] (at 50.0 µM); -15% in test [6] (setting [7]); -17% in test [6] (setting [8]); 22.2% in test [6] (at 50.0 µM).

Consider `CCOC(=O)CC1C(=O)N(c2nc(-c3ccc(Br)cc3)cs2)N=C1C` (stereo not given), for which the growth inhibition in test [1] (setting [7]) was 2%; in test [1] (setting [8]) it was 2%; in test [1] (at 50.0 µM), 43.5%; in test [2] (setting [7]), 2%; in test [2] (setting [8]), 37%; in test [2] (at 50.0 µM) it was 23.1%. The growth inhibition is 3% in test [3] (setting [7]); 7% in test [3] (setting [8]); 60.7% in test [3] (at 50.0 µM); -2% in test [4] (setting [7]); -9% in test [4] (setting [8]); 32.3% in test [4] (at 50.0 µM). Moreover, the growth inhibition in test [5] (setting [7]) is -23%; in test [5] (setting [8]), -8%; in test [5] (at 50.0 µM) it was 4.05%; in test [6] (setting [7]) it was 2%; in test [6] (setting [8]), -19%; in test [6] (at 50.0 µM), 75.8% (active).

For the compound `Oc1ccc(CC2CCC(O)CC2)cc1` (stereo not given), the growth inhibition is -169% in test [1] (setting [7]); -33% in test [1] (setting [8]); 50.5% in test [1] (at 50.0 µM); -61% in test [2] (setting [7]); -33% in test [2] (setting [8]); 28.6% in test [2] (at 50.0 µM). In addition, the growth inhibition is -66% in test [3] (setting [7]); -54% in test [3] (setting [8]); 22.6% in test [3] (at 50.0 µM); -59% in test [4] (setting [7]); -43% in test [4] (setting [8]); 45% in test [4] (at 50.0 µM). For the same compound, the growth inhibition in test [5] (setting [7]) is -76%; in test [5] (setting [8]) it was -24%; in test [5] (at 50.0 µM), 46.6%; in test [6] (setting [7]), -121%; in test [6] (setting [8]), -78%; in test [6] (at 50.0 µM), 24.2%.
